Data from PubChem BioAssay.

Assay: A549 cell viability effects, profiling panel, calcein-AM fluorescence, 48 h, basal (AID 1162); further: test concentration not given here
Details: higher = more signal

Structure (SMILES) | z-score
[N-]=[N+]=Nc1ccccc1[C@H]1OC(c2ccc(OCCCO)cc2)=N[C@@]1(Cc1ccccc1)C(=O)N1CCOCC1 | -1.59
CN1C(=O)C2C=CC(C(O)c3ccccc3)N(N3CCCCC3)C2C1=O (stereo unspecified) | -1.15
C=CCC(OC(C)=O)[C@@H]1[C@@H](N(Cc2ccc(-c3ccccc3)cc2)C(=O)Cc2ccc(F)cc2)c2cc(OCCCO)ccc2N1C(=O)c1ccc2ccccc2c1 (stereo partly specified) | 0.444
COc1cc(CO)cc(I)c1O[C@H]1C=C(C(=O)NCCO)C[C@@H](N(C(=O)c2cc3ccccc3oc2=O)C2CCCCCC2)[C@@H]1O | 0.062
CCCNC(=O)[C@@]1(Sc2ccc(C)cc2)CC(=O)N(Cc2ccccc2C(F)(F)F)[C@@H]1c1ccc(CO)cc1I | -0.567
NC(=O)[C@@H]1[C@H]2C(=O)O[C@H](c3ccccc3)[C@H](c3ccccc3)N2[C@H](c2ccc(OCCO)cc2)[C@@]12C(=O)Nc1ccc(C#CC3=CCCCC3)cc12 | -0.985
COCCCNC(=O)[C@@]1(Cc2ccccc2)N=C(c2ccc(OCCCO)cc2)O[C@H]1c1ccccc1CN=[N+]=[N-] | 0.925
Cc1ccc(C2C3C(=O)CC4C(=O)N(c5ccccc5)C(=O)C4C3CN2S(=O)(=O)c2ccc(C)cc2)cc1 (stereo unspecified) | -0.105
O=C(NC1CC1)[C@@H]1c2ccccc2C(=O)N(Cc2cc(F)cc(C(F)(F)F)c2)[C@H]1c1ccc(CO)cc1 | 0.35
COc1cc2c(cc1O)C(c1cccs1)N(Cc1cccc(OC(F)(F)F)c1)CC2 (stereo unspecified) | -2.79
CCOC(=O)C1=CC[C@@H](c2ccccc2)N(S(=O)(=O)c2ccc(C)cc2)[C@H]1c1ccc(CC)cc1 | -0.516
